For 59 compounds, max activity results are on record in PubChem BioAssay AID1259420 (Broad Institute, 2018).

About 250 (25%) of roughly 1,000 compounds were called active. Another 31% or so got no clear call; they are omitted. Only a sample is shown. Results with a measured potency or affinity are listed apart. Unmarked numbers belong to inactive results. The rule behind the calls is not given here. Numbered stars: 1 amine (or outer) side, 2 acyl side, 3 side chain; on linkers, the order of the positions; unused ones are H or OH. Bridge positions count the residues as written; N and C are the ends. Square brackets hold non-standard residues; d marks the D form. Side chains are listed from the residue outwards. Peptide text beside a SMILES is read from it. * marks the point of attachment. ξ: configuration not given here. Ethylenediamine = C(CN[*:2])N[*:1]; Heptanoyl(6-Me) = CC(C)CCCCC(=O)*; Hyp = O=C(O)[C@@H]1C[C@@H](O)CN1; Phg = N[C@H](C(=O)O)c1ccccc1; CO = O=C([*:1])[*:2]; ξDab = NCCC(N)C(=O)O; ξT = CC(O)C(N)C(=O)O; Bn = c1ccc(C*)cc1

The nature of this experiment: compound activity on host-cell Toxoplasma growth – dose response (AID 1259420).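 Note: host cells were HeLa; final incubation lasted 72 hours.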 The settings on record: Toxoplasma gondii growth in host cells, no IFN-gamma.

As for `C/C=C/c1ccc(C2[C@@H]3CN(S(=O)(=O)c4cccc(OC)c4)C[C@H]2N3)cc1` (some centres not stated), where the note is “at 19.5 µM unless noted”, the max activity is -10.6% [at 0.16 µM].
In the case of `Cc1cccc(-c2ccc(C3[C@@H]4CN(C(=O)Nc5ccc(F)cc5)C[C@H]3N4)cc2)c1` (some centres not stated), the max activity (at 19.5 µM unless noted) was 30.6% [at 10 µM].
The same measure, in the same setting: as for `CCCNC(=O)N1C[C@@H]2N[C@H](C1)C2c1ccc(-c2cccc(F)c2)cc1` (some centres not stated), the figure is 16.2% [at 21 µM]; as for `O=S(=O)(c1ccc(F)cc1)N1C[C@@H]2N[C@H](C1)C2c1ccc(/C=C/c2ccccc2)cc1` (some centres not stated), 27.1%; as for `O=C(NC1CCCC1)N1CCCCN2[C@H](CO)[C@@H](c3ccc(-c4cccnc4)cc3)[C@H]2C1`, 9.08% [at 0.038 µM].
Consider `O=C(c1cccc(F)c1)N1CCCCN2[C@H](C1)[C@H](c1ccc(C#CC3(O)CCCC3)cc1)[C@@H]2CO`, for which the max activity by setting is: (at 10 µM) -12.3%; (at 21 µM) -8.26%.
`COCC#Cc1ccc([C@@H]2[C@H]3CN(C(=O)NC4CCCC4)CCCCN3[C@H]2CO)cc1`: the max activity (at 19.5 µM unless noted) was 30.5%.
Still for that read-out and setting: in the case of `O=C(c1cccc(F)c1)N1CCCCN2[C@H](C1)[C@@H](c1ccc(C#CC3(O)CCCC3)cc1)[C@@H]2CO` it was 13.2%; in that of `CC(C)CC#Cc1ccc([C@@H]2[C@@H](CO)N3CCCCN(C(=O)Nc4ccccc4)C[C@@H]23)cc1`, 7.18% [at 2.6 µM]; in that of `O=C(Nc1cccc(F)c1)N1CCCCN2[C@H](CO)[C@@H](c3ccc(C#Cc4cccnc4)cc3)[C@@H]2C1`, 5.46% [at 5 µM].
`O=C(Nc1cccc(F)c1)N1CCCCN2[C@H](C1)[C@@H](c1ccc(C#Cc3cccnc3)cc1)[C@@H]2CO`: the max activity (at 0.3 µM) is -7.31% and the max activity (at 19.5 µM) is -13.4%.
For the compound `O=C(NC1CCCC1)N1CCCCN2[C@@H](CO)[C@H](c3ccc(-c4cccnc4)cc3)[C@@H]2C1`, the max activity (at 19.5 µM unless noted) is 11.1% [at 2.6 µM].
In the case of `CNc1ncc(CN(C)C(=O)c2csc(C)n2)cn1`, where the note is “at 19.5 µM unless noted”, the max activity was -6.03% [at 5 µM].
Still for that read-out and setting: as for `Cc1cnc(N2C[C@@H](c3ccccc3)[C@@]3(CCNC3=O)C2)nc1`, the figure is 67.2%; as for `CC1(C)C2CCC1(CS(=O)(=O)O)C(=O)/C2=C\c1ccc(/C=C2/C(=O)C3(CS(=O)(=O)O)CCC2C3(C)C)cc1`, 5.44%.
On to `Fc1ccccc1-c1ccc(C2[C@H]3CNC[C@@H]2N3CC2CC2)cc1` (some centres not stated), for which, for the setting “at 19.5 µM unless noted”, the max activity was 11.6%.
Still for that read-out and setting: as for `CC(=O)O[C@H]1C[C@@H](OC(C)=O)C(C)(C)C2C[C@@H](OC(C)=O)[C@@]3(C)C4=CC(=O)O[C@@H](c5ccoc5)[C@]4(C)CCC3[C@]21C` (some centres not stated), the figure is -6.69% [at 0.16 µM]; as for `O=C(C[C@@H]1CC[C@@H]2[C@H](COC[C@H](O)CN2C(=O)c2cc(Cl)cc(Cl)c2)O1)N1CCc2ccccc2C1`, 9.95%.
Regarding `C/C=C/c1ccc(C2[C@@H]3CN(Cc4cccc(OC)c4)C[C@H]2N3)cc1` (some centres not stated), where the note is “at 19.5 µM unless noted”, the max activity was 25.8% [at 1.2 µM].
On the same count and under the same terms, in the case of `O=C(Nc1cccc(F)c1)N1CCCCN2[C@@H](CO)[C@@H](c3ccc(C#Cc4cccnc4)cc3)[C@@H]2C1` it was 16.4% [at 0.6 µM].
On the same count and under the same terms, in the case of `O=C(Nc1cccc(F)c1)N1CCCCN2[C@H](C1)[C@H](c1ccc(C#Cc3cccnc3)cc1)[C@@H]2CO` it was -11.5% [at 21 µM]; in that of `CC(C)CCN1Cc2c(C(=O)Nc3cccc(F)c3)ncn2-c2ccccc2S1(=O)=O`, 27% [at 10 µM].
Still for that read-out and setting: as for `COc1ccccc1NC(=O)N1CC(=O)N2[C@H](C1)[C@@H](c1ccc(C#CC(C)C)cc1)[C@@H]2CO`, the figure is -5.1% [at 5 µM]; as for `OC[C@@H]1Nc2ccc(C#Cc3ccc(F)cc3)cc2[C@@H]2[C@H]1CCN2Cc1ccc2c(c1)OCO2`, 6.67% [at 1.2 µM]; as for `N#Cc1ccc(-c2ccc([C@@H]3[C@H]4CNC[C@@H]3N4Cc3ccc4c(c3)OCO4)cc2)cc1`, 27.3% [at 10 µM].
For the compound `O=C(c1ccc2c(c1)OCO2)N1CC[C@@H]2[C@H](CO)Nc3ccc(C#Cc4ccccc4)cc3[C@@H]21`, for the setting “at 19.5 µM unless noted”, the max activity is 15.9%.
Still for that read-out and setting: as for `COCCO[C@H]1CCN(Cc2c(C)noc2C)[C@H]1Cc1ccccc1`, the figure is -15.1% [at 10 µM]; as for `NCCCC[C@@H]1NC(=O)[C@@H](Cc2c[nH]c3ccccc23)NC(=O)[C@H](c2ccccc2)NC(=O)[C@@H]2C[C@@H](OC(=O)NCCN)CN2C(=O)[C@H](Cc2ccccc2)NC(=O)[C@H](Cc2ccc(OCc3ccccc3)cc2)NC1=O` (cyclo([Hyp]([CO-Ethylenediamine])[Phg][dW]KY(Bn)F)), -6.82% [at 1.2 µM].
The same measure, in the same setting: as for `CCCCC[C@H](CC(=O)NO)C(=O)N[C@H](C(=O)N1CCC[C@H]1CO)C(C)C`, the figure is -4.64% [at 1.2 µM]; as for `O=C(C[C@H]1CC[C@H]2[C@@H](COC[C@@H](O)CN2Cc2ccc(Oc3ccccc3)cc2)O1)N1CCN(c2ccccc2)CC1`, -8.77% [at 10 µM]; as for `Nc1c(-c2nnc(-c3ccccc3)o2)sc2nc(-c3ccccc3)cc(-c3ccccc3)c12`, -6.07% [at 0.6 µM].
Same read-out and setting: in the case of `CCN(CC)CCOC(=O)C(c1ccccc1)C1CCCCC1` (configuration not stated) it was 16.1% [at 10 µM].
As for `COc1ccc(Cc2nnc(NC(=O)CC(C)C)s2)cc1`, the max activity (at 19.5 µM unless noted) is 16.7% [at 10 µM].
The same measure, in the same setting: as for `COCC12CCCOC1CCN(S(=O)(=O)c1cn(C)cn1)C2` (configuration not stated), the figure is -11.3% [at 2.6 µM]; as for `CC(C)C#Cc1ccc([C@@H]2[C@@H](CO)N3C(=O)CN(S(=O)(=O)c4ccccc4)C[C@H]23)cc1`, 8.39%; as for `Cc1ccc(S(=O)(=O)N2CC[C@@H]3[C@H](CO)Nc4ccc(-c5cccc(C(=O)N(C)C)c5)cc4[C@@H]32)cc1`, 15.5%.
Still for that read-out and setting: in the case of `O=C(C[C@H]1CC[C@@H]2[C@H](COC[C@H](O)CN2C(=O)c2cc(Cl)cc(Cl)c2)O1)N1CCc2ccccc2C1` it was 6.12% [at 2.6 µM]; in that of `c1ccc(-c2ccc([C@H]3[C@H]4CNC[C@@H]3N4Cc3cc(-c4ccccc4)on3)cc2)cc1`, 21.8% [at 21 µM]; in that of `COc1ccc(S(=O)(=O)N(C)C[C@H]2Oc3c(NC(=O)c4nc5ccccc5s4)cccc3C(=O)N([C@@H](C)CO)C[C@H]2C)cc1`, 5.87% [at 5 µM].
On the same count and under the same terms, as for `Cc1ccc(S(=O)(=O)Nc2ccc3c(c2)C(=O)N([C@@H](C)CO)C[C@H](C)[C@H](CN(C)Cc2ccc(C(F)(F)F)cc2)O3)cc1`, the figure is 18.3%.
Consider `OC[C@@H]1[C@@H](c2ccc(-c3cccc(F)c3)cc2)[C@@H]2CN(Cc3cncnc3)CCCCN12`, for which the max activity reads like this: (at 1.2 µM) -7.4%; (at 19.5 µM) 16.1%.
In the case of `Cc1ccc(CN2CC[C@H]3CO[C@@H](CNC(=O)C4CC4)[C@@H]3C2)cc1`, the max activity (at 19.5 µM unless noted) was -26.4% [at 10 µM].
On the same count and under the same terms, as for `CC(C)CCCCC(=O)NC(CCN)C(=O)NC(C(=O)NC(CCN)C(=O)NC1CCNC(=O)C(C(C)O)NC(=O)C(CCN)NC(=O)C(CCN)NC(=O)[C@H](CC(C)C)NC(=O)[C@@H](CC(C)C)NC(=O)C(CCN)NC1=O)C(C)O` (stereo partly drawn) ({Heptanoyl(6-Me)}-[ξDab][ξT][ξDab][ξDab][ξDab][dL]L[ξDab][ξDab][ξT]; lactam 4-C), the figure is -5.41% [at 2.6 µM].
Same read-out and setting: in the case of `O=C(C1CCCCC1)N1[C@@H](CO)[C@@H]2c3ccccc3N(S(=O)(=O)c3ccccc3)C[C@@H]21` it was 7.57%; in that of `O=C(NC1CCCC1)N1[C@@H]2CNC[C@H]1C2c1ccc(-c2cccnc2)cc1` (some centres not stated), -14.9% [at 10 µM].
On the same count and under the same terms, as for `CN(C)C(=O)c1cccc(-c2ccc3c(c2)[C@@H]2[C@@H](CCN2C(=O)Cc2ccccc2)[C@H](CO)N3)c1`, the figure is 13.7% [at 21 µM]; as for `CN(C)C(=O)c1cccc(-c2ccc3c(c2)[C@H]2[C@H](CCN2C(=O)Cc2ccccc2)[C@@H](CO)N3)c1`, -6.17% [at 10 µM]; as for `O=C(Cc1cccnc1)N1CC(=O)N2[C@@H](CO)[C@H](c3ccc(C#CC4CCCCC4)cc3)[C@@H]2C1`, -4.29% [at 10 µM].
As to `CC(C)NC(=O)N1CC(=O)N2[C@H](C1)[C@@H](c1ccc(/C=C/c3ccccc3)cc1)[C@@H]2CO`, the max activity (at 19.5 µM unless noted) is 11.9% [at 5 µM].
The same measure, in the same setting: as for `CN(C)C(=O)c1cc2c(nc1NCC1CC1)CCN(Cc1ccccn1)CC2`, the figure is -6.11% [at 10 µM]; as for `CC(C)CN(C[C@@H](O)[C@H](Cc1ccccc1)NC(=O)O[C@H]1CO[C@H]2OCC[C@H]21)S(=O)(=O)c1ccc(N)cc1`, 6.05% [at 1.2 µM].
Still for that read-out and setting: as for `O=C(C1CC1)N1C[C@@H]2N[C@H](C1)C2c1ccc(/C=C/c2ccccc2)cc1` (some centres not stated), the figure is 27.3%.
As for `COc1ccc(-c2ccc(C3[C@@H]4CN(C(=O)c5cnccn5)C[C@H]3N4)cc2)cc1` (some centres not stated), the max activity (at 19.5 µM unless noted) was 19.9%.
The same measure, in the same setting: in the case of `COc1ccccc1-c1ccc(C2[C@@H]3CN(C(=O)c4ccncc4)C[C@H]2N3)cc1` (some centres not stated) it was -11% [at 5 µM].
Same read-out and setting: as for `Cc1csc([C@H]2C[C@H]3CCN(C(=O)c4cnccn4)C[C@@H]3O2)n1`, the figure is -12.1%.
The same measure, in the same setting: as for `CC(C)CNC(=O)c1cc(-c2ccn(CC3CC3)n2)n2ccccc12`, the figure is 21.6%; as for `Cc1ccc(S(=O)(=O)N2CCC3(CC2)OC(C(=O)N(C)C)Cn2ccnc23)cc1` (configuration not stated), -17%.
Regarding `O=C(NC1CCCC1)N1CC[C@H]2CN(Cc3cccc(Cl)c3)S(=O)(=O)[C@@H]2CC1`, the max activity (at 19.5 µM unless noted) is -17.4%.
Same read-out and setting: as for `CN(C)C(=O)CN1C[C@@H]2CCN(C(=O)Nc3ccccc3Cl)CC[C@H]2S1(=O)=O`, the figure is 7.52% [at 2.6 µM].
